What follows are sequences tested on RARb:RXRa (NR concentration 270 nM, RXRa partner concentration 90 nM) (assay: PBM binding z-score (relative to random genomic background probes); higher = stronger binding; sequences stand for … in GC…GCGATTGACAGCGTAGAATGAAGG).
How it was run: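 Ligand-free nuclear receptor dimers were bound for 1 h to custom Agilent 4×180K protein-binding microarrays. Detection used antibodies against each partner (one per run). Binding z-scores rest on regression-normalized fluorescence, with random background probes as the reference.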
In the case of TCTTGTTGATCAAGCAGGTTAAGAAAGCCTGAGT, the PBM binding z-score is reported as 0.317.
For CCGAGTAGGTTATGGGGCCTTCAGGCAACGGTGA, the PBM binding z-score was 0.668.
Sequence TCTCGGAGGACGCGAAAGGTCAGAGCTCGACATC has a PBM binding z-score of 3.89.
In the case of TAGCCTAGGTCAGATTGGGCCAGTATACGCTATA, the PBM binding z-score is reported as 3.16.
For GATATTAGTTGAAAGGGCAACCGAATGATTCTCG, the PBM binding z-score was 2.27.
For GGAACGAGGGCAAGCTGATAGCAGAGTTTGATGG, the PBM binding z-score was 2.46.
With CCGACTGGGGCACGGTTACCATAACGCACAGCCA the PBM binding z-score was 1.06.
For GCAGACAGGTGGAACGCAGGTAACTCAGGGTGGC, the PBM binding z-score was -0.55.
Sequence AGAATGAGGCTATACGTAGATCAGGGAAGAAAGT has a PBM binding z-score of 0.153.
For CCAGACAGGTGAGAAGGTACCTCAGCCTCGATTA, the PBM binding z-score was 0.313.
GCTAGCAGGCCATTTGCGTCACTCAATGACGGGC was tested, and the PBM binding z-score was -0.167.
ATCGAAAGTTCGACGAGGTGAGTATACACCGTTT was tested, and the PBM binding z-score was 2.32.
CCTCAGAGGACAACAGGAGGTCAGAGCTGCCAGA gave a PBM binding z-score of 3.46.
CGTCAAAGTTCAACTAAGGTAACGTACAGCACGC showed a PBM binding z-score of 5.42.
GAAACAGGGTCAAGGCCAGAGTACGCGTATTGAT was tested, and the PBM binding z-score was 4.73.
With GCTTGTAGATCAAGGTTAAGAACGACTAAGCTAA the PBM binding z-score was 0.716.
TCTTGTAGATCAAAGGTTAAGAATGCCGAAGCCT was tested, and the PBM binding z-score was 1.87.
GCTTGTAGTTCAAGGTTAAGAAAGACTAAGCTAA gave a PBM binding z-score of 2.61.

— the supplement of paper PMC6555819
